High-throughput results (PubChem BioAssay)
Yp Topo-I inh: inhibitors of Yersinia pestis topoisomerase I; Y. pestis Topo-I cleavage product accumulation, plate reader; activity, % at 10 µM; 360,000 compounds, 0.064% hits; AID 504884; in the data active = activity above about 50%, passing the limit was not always enough
PrPC surface inh: cell surface PrPC inhibition, primary TR-FRET screen. P04156. TR-FRET read-out. inhibition, % at 13.8 µM. 370,000 compounds, 0.43% hits; in the data active = inhibition above about 24%; also: 0% = median of the test wells and 100% = reference compound wells
FBA Mtb inh: inhibits M. tuberculosis FBA enzyme; 360,000 compounds, 2.3% hits; purified M. tuberculosis FBA, fluorescence read-out; AID 588726; inhibition, % at 1 µM;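 also: 0% = vehicle and 100% = reference inhibitor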
PrP UTR inh: suppresses PrP 5' UTR mRNA reporter expression | cell-based PrP 5' UTR mRNA reporter, plate reader | inhibition, % (test concentration not listed) | 340,000 compounds, 0.35% hits | AID 488862; in the data active = inhibition above about 52%; also: 0 = median of the neutral control wells
GDH-TPI counter-1: inhibits GDH-TPI coupling enzymes, artifact for Mtb FBA screen; GDH-TPI coupled enzyme counterscreen, NADH absorbance; inhibition, % at 4.8 µM; 360,000 compounds, 1.2% hits; in the data active = inhibition above about 30%;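 also: 0% = DMSO wells and 100% = wells lacking the enzyme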
Mtb hypoxia inh: reduces hypoxia-regulated biosensor signal in M. tuberculosis; M. tuberculosis hypoxia-regulated fluorescent reporter, fluorescence; fluorescence inhibition, % (no concentration beside the values); 300,000 compounds, 0.1% hits; AID 1159583; in the data active = fluorescence inhibition mostly above about 23%, no sharp cut-off; inactive = mostly below about 17%
PrP UTR cherry: prion 5' UTR mRNA inhibition, cherry-pick retest; shares compounds with PrP UTR inh; cell-based prion protein 5' UTR reporter, plate reader; inhibition, % at 2.5 µM; 1,100 compounds, 48% hits; AID 504592; in the data active = inhibition above about 54%
Mtb FBA confirm: confirmation of M. tuberculosis fructose-bisphosphate aldolase inhibitors; inhibition, % at 1 µM; 5,600 compounds, 78% hits; shares compounds with FBA Mtb inh; purified M. tuberculosis FBA, fluorescence read-out;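 also: 0% = vehicle wells and 100% = reference inhibitor wells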
GDH-TPI counter-2: GDH-TPI inhibition counter-screen for FBA inhibitors | shares compounds with FBA Mtb inh | GDH-TPI coupled enzyme counterscreen, fluorescence | inhibition, % at 1 µM | 5,600 compounds, 81% hits; in the data active = inhibition above about 10%
PrPC confirm: cell surface PrPC inhibition, TR-FRET confirmation. 1,500 compounds, 65% hits. shares compounds with PrPC surface inh. AID 743200. cell surface PrPC level. inhibition, % at 13.8 µM; in the data active = inhibition above about 25%
LD9 cytotox: LD9 cell cytotoxicity, PrPc inhibitor counter-screen | shares compounds with PrPC surface inh | LD9 cells cytotoxicity, luminescence viability | inhibition, % at 13.8 µM | 1,500 compounds, 29% hits; in the data active = inhibition above about 9.5%
Numbers without * were called inactive; nt = no result given; + = active, no number. This is a sample that favours compounds with a hit; in the whole collection about 3.8% have one here. Rule as the data show it, unless noted: active = inhibition above about 27%; inactive = the rest.

SMILES	Yp Topo-I inh	PrPC surface inh	FBA Mtb inh	PrP UTR inh	GDH-TPI counter-1	Mtb hypoxia inh	PrP UTR cherry	PrPC confirm	LD9 cytotox	others
CC(=O)O[C@H]1C(=O)[C@@]2(C)[C@H]([C@H](OC(=O)c3ccccc3)[C@]3(O)C[C@H](OC(=O)[C@H](O)[C@@H](NC(=O)c4ccccc4)c4ccccc4)C(C)=C1C3(C)C)[C@]1(OC(C)=O)CO[C@@H]1C[C@@H]2O	31.1	34.9*	1.8	55.0*	9.2	nt	88.5*	24.1	2.9
Cc1cccc2cc(C#N)c(SCC(=O)N3CC(=O)Nc4ccccc43)nc12	3.7	29.0*	1.6	63.7*	4.2	nt	80.6*	70.5*	15.6*
CCOC(=O)[C@]12Cc3cc(OC)ccc3C1N(Cc1ccccc1)C(=O)c1ccccc12 (stereo partly specified)	nt	nt	nt	nt	nt	6.1	nt	nt	nt
COc1ccc(C[C@H]2NC[C@H](O)[C@H]2OC(C)=O)cc1	3.2	88.7*	6.9	92.3*	3.6	nt	95.8*	102.0*	47.5*
COc1cccc2sc(Nc3nnc(-c4ccc(F)cc4)o3)nc12	35.3	26.5*	49.2*	-36.2	40.4*	-3.5	nt	33.5*	-3.5	Mtb FBA confirm=+;GDH-TPI counter-2=+
CC(=O)c1c(C)[nH]c(C(=O)CSc2nnc(N)s2)c1C	-2.7	29.6*	-3.7	55.0*	11.6	-5.3	1.1	29.6*	-1.7
CC/C=C/CC(=O)N[C@@H](c1ccccc1)[C@@H](O)C(=O)O[C@H]1C[C@@]2(O)[C@@H](OC(=O)c3ccccc3)C3[C@](C)(C(=O)[C@H](OC(C)=O)C(=C1C)C2(C)C)[C@@H](O)C[C@H]1OC[C@@]31OC(C)=O (stereo partly specified)	17.0	25.7*	-0.3	59.2*	-9.7	nt	85.0*	23.2	-2.0
CCOC(=O)c1sc(C)c2c(=O)n(CCc3ccccc3)nnc12	-9.4	-2.7	-6.6	-12.4	-1.9	15.9	nt	nt	nt
Cc1ccc(-c2cc(C(=O)O)c3ccccc3n2)c(C)c1	3.9	-3.0	7.6	-9.7	20.6	5.4	nt	nt	nt
Cc1cc(=O)[nH]c(SCC(=O)N2CCN(C(=O)c3ccco3)CC2)n1	1.6	-3.0	-2.6	-30.1	-4.0	2.8	nt	nt	nt
CCOc1ccc(N2C(=O)S/C(=C\c3cc(OC)c(OC)c(OC)c3)C2=O)cc1	-7.9	-2.7	-0.2	-33.3	7.7	3.2	nt	nt	nt
CCCn1c(O)c(N=NC(=O)CNC(=O)c2cccnc2)c2ccccc21	5.3	-24.1	-3.5	-14.8	6.3	14.7	nt	nt	nt
Cc1cc2cc(CNC(=O)Cc3ccc([N+](=O)[O-])cc3)ccc2n1C	2.1	15.4	1.8	-14.6	1.9	-0.3	nt	nt	nt
COc1ccc(NC(=O)N(C)CC2Oc3c(NC(=O)Cc4ccccc4)cccc3C(=O)N(C(C)CO)CC2C)cc1 (stereo unspecified)	nt	nt	nt	nt	nt	1.1	nt	nt	nt
Cc1cc(NC2CCCCC2)nc2ccccc12	3.3	25.9*	7.3	-11.1	0.7	-47.6	nt	17.4	3.6
O=C(CSc1nncc2ccccc12)Nc1ccc(F)cc1	-4.9	36.6*	-1.9	-16.3	10.0	1.1	nt	48.5*	-5.1
CCC(C)NC(=O)NC(Cc1ccccc1)C(=O)O (stereo unspecified)	nt	nt	nt	nt	nt	-4.2	nt	nt	nt
CC(C)CCCCCCCCCCCCC(=O)NCC(=O)NC1C(C)OC(Nc2ncnc3nc[nH]c23)C(O)C1O (stereo unspecified)	19.0	24.7*	2.7	75.3*	3.5	nt	77.2*	79.3*	32.6*
